{"source": "PubChem BioAssay AID504375", "about": "(National Center for Advancing Translational Sciences (NCATS), 2011)", "note": "About 25 (2%) of roughly 1,600 compounds were called active. Roughly 7% stayed inconclusive and do not appear here. The call rests on the fitted dose curve; in most records, active means well fitted inhibition curve with a large enough effect; inconclusive means small, poorly fitted or top-dose-only effect, or effect the other way; inactive means no such curve, though single readings can be large or run the other way. What follows is part of a selection rich in actives, with near analogues and random picks from the rest. Entries that show only a call come without a potency. Potency means the concentration at half of the fitted maximal effect.", "data": [{"molecular_target": "Runt-related transcription factor 1 (Homo sapiens) + Core-binding factor subunit beta (Homo sapiens) (UniProt Q01196+Q13951)", "sequence (Q01196 whole entry, looked up)": "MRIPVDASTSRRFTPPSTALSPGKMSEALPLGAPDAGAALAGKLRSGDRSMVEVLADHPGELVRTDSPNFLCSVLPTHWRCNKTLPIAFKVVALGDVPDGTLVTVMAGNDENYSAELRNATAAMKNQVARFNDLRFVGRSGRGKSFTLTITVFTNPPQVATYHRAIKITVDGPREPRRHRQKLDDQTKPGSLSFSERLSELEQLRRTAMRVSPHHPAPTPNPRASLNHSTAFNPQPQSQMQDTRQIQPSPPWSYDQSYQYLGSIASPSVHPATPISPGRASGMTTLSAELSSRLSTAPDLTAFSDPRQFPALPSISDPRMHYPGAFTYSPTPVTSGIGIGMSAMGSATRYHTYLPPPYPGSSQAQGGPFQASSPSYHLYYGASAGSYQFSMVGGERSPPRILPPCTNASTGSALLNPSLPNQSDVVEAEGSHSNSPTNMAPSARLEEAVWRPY", "sequence (Q13951 whole entry, looked up)": "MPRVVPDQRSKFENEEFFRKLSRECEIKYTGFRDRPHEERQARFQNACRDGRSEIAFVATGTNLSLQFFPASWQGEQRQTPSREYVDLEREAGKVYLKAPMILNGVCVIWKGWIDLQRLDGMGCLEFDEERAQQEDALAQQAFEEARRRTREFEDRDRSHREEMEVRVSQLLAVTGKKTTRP", "assay": "qHTS Assay for Compounds Blocking the Interaction Between CBF-beta and RUNX1 for the Treatment of Acute Myeloid Leukemia: Hit Validation with Orthogonal Assay", "conditions": "CBFbeta-RUNX1 binding orthogonal assay, biochemical; series mostly up to 41 µM", "outline": "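Compound was incubated for 30 min with biotin-RUNX1 plus His6-CBF-beta at 30 nM per protein. Binding was then detected by TR-FRET between terbium anti-His antibody and 5 nM streptavidin-XL665, read after 90 min, in the same buffer as the AlphaScreen primary assay.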", "values": [{"smiles": "Cc1cccn(Cc2c(F)cccc2Cl)c1=O", "Potency": "inactive"}, {"smiles": "O=C(NC(=S)NNC(=O)c1ccccc1O)c1ccco1", "Potency": "3.16 µM (active)"}, {"smiles": "COc1cc(NCc2ccccc2O)c2ncccc2c1", "Potency": "inactive"}, {"smiles": "CCCSc1nnc(NC(=O)Nc2ccc(C)cc2)s1", "Potency": "inactive"}, {"smiles": "CCOc1ccc(/C(C)=N/NC(=O)Cn2nc([N+](=O)[O-])cc2C)cc1", "Potency": "inactive"}, {"smiles": "Cc1ccc2c(c1C)NC(C(=O)O)C1CC=CC21", "note": "(stereo not given)", "Potency": "7.08 µM (active)"}, {"smiles": "CN1CCN(C(=O)C23CC4CC(C)(CC(C)(C4)C2)C3)CC1", "Potency": "inactive"}, {"smiles": "COCCn1c(-c2ccc(Br)cc2)nc2oc3cc(OC)ccc3c(=O)c2c1=O", "Potency": "inactive"}, {"smiles": "C/C(=N\\O)C1CC(CC(=O)O)C1(C)C", "note": "(stereo not given)", "Potency": "inactive"}, {"smiles": "Cc1n[nH]c(C)c1CCC(=O)N/N=C/c1cccs1", "Potency": "inactive"}, {"smiles": "Cc1nc2ccc(NC(=S)N3CCOCC3)cc2nc1C", "Potency": "12.6 µM (active)"}, {"smiles": "CC1CCC2(CC1)NC(=S)N(C(C)(C)C)N2", "note": "(stereo not given)", "Potency": "inactive"}, {"smiles": "CC(=O)Nc1ccc(NS(=O)(=O)c2ccc(C)cc2)cc1[N+](=O)[O-]", "Potency": "inactive"}, {"smiles": "O=C(O)CSCC(=O)N1CCCN(c2nc3ccc(Cl)cc3s2)CC1", "Potency": "inactive"}, {"smiles": "N/C(CC1CC1(Cl)Cl)=N\\OC(=O)c1ccccc1", "note": "(stereo not given)", "Potency": "inactive"}, {"smiles": "CCCCC(=O)Nc1ccc(NC(=S)NC(=O)c2ccco2)cc1OC", "Potency": "inactive"}, {"smiles": "CCCNC(=S)Nc1ccccc1", "Potency": "inactive"}, {"smiles": "CN(C)c1cc(-c2ccc([N+](=O)[O-])cc2)oc(=O)c1Cl", "Potency": "inactive"}, {"smiles": "CN(C)c1cccc(N(C)C)c1CNC(=O)C(C)(C)C", "Potency": "inactive"}, {"smiles": "O=C(N/N=C/C(Br)=C/c1ccccc1)C(O)c1ccccc1", "note": "(stereo not given)", "Potency": "inactive"}, {"smiles": "CSc1cccc(NC(=O)Nc2ccccc2C(N)=O)c1", "Potency": "inactive"}, {"smiles": "CCc1sc(N)nc1-c1ccccc1", "Potency": "inactive"}, {"smiles": "NS(=O)(=O)c1ccc(Sc2ccccn2)c([N+](=O)[O-])c1", "Potency": "inactive"}, {"smiles": "COc1ccc(/C=N/NC(=O)c2ccc(Br)cc2)cc1CN1CCOCC1", "Potency": "inactive"}, {"smiles": "Nc1nc(NCc2ccco2)nc(NCCO)c1[N+](=O)[O-]", "Potency": "inactive"}, {"smiles": "Cc1nc2c(c(=O)c3ccccc3n2C)c(=O)n1-c1ccccc1", "Potency": "inactive"}, {"smiles": "CCC(=O)Nc1cccc(C(=O)OC)c1", "Potency": "inactive"}, {"smiles": "COc1ccc(C(=O)COc2ccc(C)cc2NC(C)=O)cc1", "Potency": "inactive"}, {"smiles": "O=C(Nc1ccc(Cl)cc1)N1CCCC(Cn2cccc2)C1", "note": "(stereo not given)", "Potency": "inactive"}, {"smiles": "O=C1CC(N2CCN(S(=O)(=O)c3ccccc3)CC2)C(=O)N1c1ccccc1", "note": "(stereo not given)", "Potency": "inactive"}, {"smiles": "CC(C)(C)NC(=O)c1cccc2c1C(=O)c1ccccc1-2", "Potency": "inactive"}, {"smiles": "C=CCNC(=S)NCC", "Potency": "inactive"}, {"smiles": "Cc1ccc(NC(=S)Nc2ccccn2)cc1C", "Potency": "inactive"}, {"smiles": "COc1ccc(C2Sc3ccccc3N(CCN(C)C)C(=O)C2OC(C)=O)cc1", "note": "(stereo not given)", "Potency": "inactive"}, {"smiles": "CCC(C)NC(=O)CC(C)C", "note": "(stereo not given)", "Potency": "inactive"}, {"smiles": "Fc1c(CSC(=S)N2CCOCC2)cccc1CSC(=S)N1CCOCC1", "Potency": "inactive"}, {"smiles": "COCc1cc(=O)n2[nH]c(C(C)(C)C)cc2n1", "Potency": "inactive"}, {"smiles": "Cc1nc(C)c(-c2ccn(C(=O)NC(C)C)n2)s1", "Potency": "inactive"}, {"smiles": "COc1cc(OC)c(OC)cc1/C=N/NC(=O)CCc1c(C)n[nH]c1C", "Potency": "inactive"}, {"smiles": "COc1cccc(N/C(=N/C(=S)Nc2ccc(C)cc2C)Nc2nc(C)cc(C)n2)c1", "Potency": "inactive"}, {"smiles": "O=C(CCl)NCCCN(C(=O)C(Cl)Cl)c1ccc([N+](=O)[O-])cc1", "Potency": "inactive"}, {"smiles": "CCOC(=O)c1cnc2c(F)ccc(F)c2c1Sc1ccccc1", "Potency": "inactive"}, {"smiles": "O=C(/C=C/c1cn(CC(O)CN2CCOCC2)c2ccccc12)c1cccs1", "note": "(stereo not given)", "Potency": "inactive"}, {"smiles": "CN(C)c1ccc(NC(=O)Nc2csc3ccccc23)cc1", "Potency": "inactive"}, {"smiles": "C/C(Cc1ccccc1)=N\\NC(=O)CNC(=O)c1ccc(Cl)cc1Cl", "Potency": "inactive"}, {"smiles": "O=C(/C=C/c1cn(CC(O)CN2CCCCC2)c2ccccc12)c1ccccc1", "note": "(stereo not given)", "Potency": "inactive"}, {"smiles": "O=C(Nc1ccc2ccccc2c1)c1ccc(Cl)cc1Cl", "Potency": "inactive"}, {"smiles": "CSCC[C@H](NC(=O)OC(C)(C)C)C(=O)N/N=C/c1cccc2nccnc12", "Potency": "inactive"}, {"smiles": "Clc1nc(Cl)nc(-c2cn(-c3ccccc3)c3ccccc23)n1", "Potency": "inactive"}, {"smiles": "Cc1ccc(Cl)cc1NC(=S)NN", "Potency": "inactive"}, {"smiles": "CC(=O)Oc1ccc(C(=O)Nc2cccc(-c3nnc(-c4ccco4)o3)c2)cc1", "Potency": "inactive"}, {"smiles": "CC(=O)N1N=C2c3ccccc3CCC2C1c1cccs1", "note": "(stereo not given)", "Potency": "inactive"}, {"smiles": "Cc1onc(-c2c(Cl)cccc2Cl)c1C(=O)c1ccc(F)cc1", "Potency": "inactive"}, {"smiles": "NS(=O)(=O)c1ccc(N/N=C/c2ccc(C(=O)O)cc2)c([N+](=O)[O-])c1", "Potency": "inactive"}, {"smiles": "CCCc1cc(=O)oc2c(CN(CC)CC)c(O)c(Cl)cc12", "Potency": "inactive"}, {"smiles": "COc1cc(/C=N\\NC(=O)CNC(=O)C(c2ccccc2)c2ccccc2)ccc1O", "Potency": "inactive"}, {"smiles": "CCc1cccc(NC(=O)CCCCCC2NC(=O)NC2C)c1", "note": "(stereo not given)", "Potency": "0.0562 µM (active)"}, {"smiles": "COc1ccc(C(=O)Nc2cccnc2Sc2ccc(Cl)cc2)cc1", "Potency": "inactive"}, {"smiles": "CC(C)Nc1cc(C(C)(C)C)nc2c(-c3ccccc3)cnn12", "Potency": "inactive"}, {"smiles": "CC(C)NC(=O)NNC(=O)Cn1nnc(-c2cccc(Cl)c2Cl)n1", "Potency": "inactive"}, {"smiles": "COC(=O)c1ccccc1N=Nc1c(C)noc1C", "Potency": "inactive"}, {"smiles": "Cc1nn(-c2ccccc2)nc1C(=O)NNC(=O)c1cccc2ccccc12", "Potency": "inactive"}, {"smiles": "COc1ccc2nc(-c3ccc(Cl)cc3)cc(C(=O)O)c2c1", "Potency": "inactive"}, {"smiles": "Cc1cc(Cl)c2cc3ccccc3cc2n1", "Potency": "inactive"}, {"smiles": "O=C(NNC(=S)Nc1ccccc1C(F)(F)F)C1CC1", "Potency": "inactive"}, {"smiles": "Cc1cccc(NC(=S)N(CCN(C)C)C(C)c2ccccn2)c1", "note": "(stereo not given)", "Potency": "inactive"}, {"smiles": "C/C(=N\\NC(=O)Cn1nc(C)cc1C)c1ccc([N+](=O)[O-])cc1", "Potency": "inactive"}, {"smiles": "Cc1ccc(OCC(=O)N(Cc2ccc(N(C)C)cc2)C2CCS(=O)(=O)C2)cc1C", "note": "(stereo not given)", "Potency": "inactive"}, {"smiles": "CN(C)c1nc(-c2ccccn2)nnc1-c1ccccc1", "Potency": "22.4 µM (active)"}, {"smiles": "O=c1c(O)cccc2cc(O)c(O)c(O)c12", "Potency": "1.26 µM (active)"}, {"smiles": "CC(C)(C)OC(=O)N1CCCN(C(=O)Nc2cccc(Cl)c2)CC1", "Potency": "inactive"}, {"smiles": "Cc1cc(=O)n2[nH]c(CCC(=O)O)nc2n1", "Potency": "inactive"}, {"smiles": "COc1ccc(NS(=O)(=O)c2ccc(Cl)s2)cn1", "Potency": "inactive"}, {"smiles": "O=C(OCC1OC(OC(=O)c2cc(O)c(O)c(OC(=O)c3cc(O)c(O)c(O)c3)c2)[C@@H](OC(=O)c2cc(O)c(O)c(OC(=O)c3cc(O)c(O)c(O)c3)c2)C(OC(=O)c2cc(O)c(O)c(OC(=O)c3cc(O)c(O)c(O)c3)c2)C1OC(=O)c1cc(O)c(O)c(OC(=O)c2cc(O)c(O)c(O)c2)c1)c1cc(O)c(O)c(OC(=O)c2cc(O)c(O)c(O)c2)c1", "note": "(stereo not given in full)", "Potency": "10 µM (active)"}, {"smiles": "O=C(Nc1ccc(Cl)cc1)NC1CCCCNC1=O", "note": "(stereo not given)", "Potency": "inactive"}]}]}
